# Compound activity: PubChem BioAssay, National Center for Advancing Translational Sciences (NCATS)
# The list is not random: actives were taken first. Their share in the collection is about 19%.
# TDP1 inh: TDP1 (human) enzyme inhibition; Q9NUW8; recombinant TDP1, AlphaScreen DNA substrate cleavage; Potency, µM (titrated, usually from 130 µM), hits mostly inhibitors; actives 0.28% (n = 350,000); AID 485290; also: nearly all actives have a fitted effect of over 40% in size
# Target sequence (Q9NUW8 whole entry, looked up): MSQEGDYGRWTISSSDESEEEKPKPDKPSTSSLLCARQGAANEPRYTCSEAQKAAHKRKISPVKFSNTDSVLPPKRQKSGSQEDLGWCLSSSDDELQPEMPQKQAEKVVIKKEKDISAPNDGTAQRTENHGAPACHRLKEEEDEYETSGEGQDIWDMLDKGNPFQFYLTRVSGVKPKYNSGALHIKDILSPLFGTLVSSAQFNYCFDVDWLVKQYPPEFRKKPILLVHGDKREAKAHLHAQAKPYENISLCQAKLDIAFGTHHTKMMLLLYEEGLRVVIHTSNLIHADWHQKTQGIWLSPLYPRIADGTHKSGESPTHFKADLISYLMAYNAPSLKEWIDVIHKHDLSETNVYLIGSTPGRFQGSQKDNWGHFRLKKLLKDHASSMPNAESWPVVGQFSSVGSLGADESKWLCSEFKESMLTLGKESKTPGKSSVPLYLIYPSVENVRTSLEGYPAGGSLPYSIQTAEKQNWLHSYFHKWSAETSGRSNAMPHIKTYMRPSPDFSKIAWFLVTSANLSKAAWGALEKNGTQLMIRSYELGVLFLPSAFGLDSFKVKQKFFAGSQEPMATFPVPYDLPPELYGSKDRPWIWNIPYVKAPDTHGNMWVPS
#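 Tdp1 1 nM final; 15 min RT w/ cpd; substrate 15 nM, 5 min; beads 10 ug/ml, 10 min; AlphaScreen read. Neg ctrl: no enzyme.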
# TDP1 cell CPT: growth inhibition of DT40 Tdp1-/-;hTDP1 cells with camptothecin (screen for TDP1 inhibitors); chicken DT40 Tdp1-/-;hTDP1 cells + 20 nM CPT, ATP luminescence, 48 h; AID 686979; actives 12% (n = 420,000); Potency, µM (series often up to 46.2 µM), most hits filed as inhibitors; also: nearly all actives have a fitted effect of over 55% in size
#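 Chicken DT40 Tdp1-/- cells stably complemented with human TDP1 were seeded at 400 cells/well in medium containing 20 nM camptothecin, exposed to pin-transferred compounds, and grown at 37 °C for at least 48 hr. Viability was read as ATP luminescence.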
# TDP1 cell noCPT: qHTS for Inhibitors of human tyrosyl-DNA phosphodiesterase 1 (TDP1): qHTS in cells in absence of CPT | DT40 Tdp1-/- hTDP1 cells, no CPT, ATP luminescence, 48 h | actives 15% (n = 420,000) | Potency, µM (highest dose often 46.2 µM), usual class: inhibitors; also: nearly all actives have a fitted effect of over 55% in size
#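 Chicken DT40 Tdp1-/- cells stably complemented with human TDP1 were seeded at 400 cells/well with DMSO in place of 20 nM camptothecin. After compound pinning, cells grew at least 48 hr at 37 °C; viability read by CellTiter-Glo luminescence.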
# ELG1 repair inh: blocks ELG1-dependent DNA repair in HEK293T cells; HEK293T ELG1-luciferase reporter, luminescence, 16 h; DNA damage induced by 5-fluorouridine; Potency, µM (highest dose often 46.1 µM), most hits filed as inhibitors; actives 2.3% (n = 330,000); AID 504467; also: nearly all actives have a fitted effect of over 55% in size
#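 In this reporter screen, reduction of luminescence relative to DMSO vehicle indicated activity. Compounds and 5-fluorouridine were added together to 2,000 cells per well, incubated for 16 hr at 37 °C, then developed with ONE-Glo.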
# Giardia killer: Giardia lamblia killing. actives 0.15% (n = 340,000). activity change, % at 7.66 µM, hits read low. Giardia lamblia trophozoite viability; in the data active = activity change below about -80%; inconclusive = between about -30% and that limit;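 also: parasites exposed to compound for two days anaerobically before the ATP read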
#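 Giardia lamblia trophozoites (100 cells/well) were incubated with compounds for 48 h at 37 deg C under anaerobic conditions. Viability was read as ATP content by one-step luminescence after 15-30 min at room temperature.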
# IL-1B inflam inh: blocks inflammasome-driven IL-1 beta release. THP-1 LPS/ATP IL-1B secretion, AlphaLISA, 16 h; active compounds read low. activity change, % at 57.5 µM. actives 4.7% (n = 360,000). AID 743279; in the data active = activity change below about -50%; inconclusive = mostly about -30% to -49%
#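 THP-1 cells pretreated 1 hr with compounds (up to 57.5 uM final), then stimulated with LPS (250 ng/mL final) plus ATP (1.25 mM final); secreted IL-1B measured by AlphaLISA after 16 hr, decreased signal indicating inhibition.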
# Hits are given with their value; . = inactive; ? = inconclusive; / = not tested or not shown; [ ] = another dose, or the depositor's remark. Unless noted, calls follow the shape of the dose curve; as a rule, active = well fitted curve in the direction sought with a large enough effect; inconclusive = small, poorly fitted or top-dose-only effect, or another doubt; inactive = no such curve, though single readings can be large; an effect the other way counts as inactive or inconclusive.
SMILES,TDP1 inh,TDP1 cell CPT,TDP1 cell noCPT,ELG1 repair inh,Giardia killer,IL-1B inflam inh
CCc1cc(C(=O)N2CCCC(N3CCN(c4cccc(C(F)(F)F)c4)CC3)C2)n(C)n1 (stereo not given),.,12µM,12µM,.,.,.
CCn1c2c(c(=O)n3ncc(C(=O)Nc4cc(Cl)ccc4OC)c13)CN(Cc1ccc(OC)cc1)CC2,.,?,?,/,/,/
COc1ccc(-c2nnc(SCC(=O)NC3CCCC3)nc2-c2ccc(OC)c(OC)c2)cc1OC,.,18µM,21µM,/,/,/
Cc1cnc(C(=O)N2CCCC(N3CCN(c4cccc(C(F)(F)F)c4)CC3)C2)cn1 (stereo not given),.,23µM,?,.,.,-62
COC(=O)c1ccc(/C=N/Nc2nc(-c3ccc(Cl)cc3Cl)cs2)cc1,.,/,/,?,/,/
O=C(CCSc1nc(-c2ccco2)cc(C(F)(F)F)n1)NCCc1ccccc1,.,?,?,?,.,.
COc1ccc(NC(=O)Nc2cccc([N+](=O)[O-])c2)cc1Cl,.,18.4µM,9.2µM,?,.,-83.5
COc1ccc(NC(=O)c2sc3ncn(CC(=O)N4CCCCC4)c(=O)c3c2C)cc1OC,.,?,.,.,.,.
COc1ccccc1CNc1ncncc1-c1ccccc1Cl,/,.,.,/,/,/
O=C(CCNS(=O)(=O)c1ccccc1)OCc1ccc([N+](=O)[O-])cc1,/,.,.,/,/,.
COc1c(C)cc(Br)cc1C(=O)Nc1cccc(NC(=O)c2ccco2)c1,.,?,?,?,.,.
COc1ccc(C)cc1S(=O)(=O)N(C)CC(=O)NCc1ccccn1,/,.,.,.,.,.
Cc1cc(N2CCN(c3ccccc3)CC2)nc(-n2nc(C)cc2C)n1,.,4.6µM,5.2µM,?,.,.
O=C(/C=C/c1c(Cl)cccc1Cl)n1cccn1,.,?,16.4µM,.,.,-52.2
C/C(=N\NC(=S)Nc1ccccc1C)C1Cc2ccccc2C(=O)O1 (stereo not given),.,?,6.51µM,?,.,.
CNc1nc(-c2c(C)n(C)c3ccc(OC)cc23)cs1,/,.,.,.,.,.
O=[N+]([O-])c1ccc2c(c1Nc1ccccc1Cl)=NC1(CCCCC1)N=2,.,.,.,.,.,.
Cc1ccc(CNC(=O)C2COc3ccccc3C2)cc1 (stereo not given),.,.,.,/,/,/
Cc1cc(=O)[nH]c(N/N=C/c2c(C)nn(-c3ccccc3)c2Cl)n1,.,23µM,23µM,.,.,.
Cc1cc(Oc2ccccc2F)nc(NCc2ccccc2)n1,.,?,?,?,.,.
COc1cc(CNC(=O)c2cnc(SC)nc2-c2ccccc2)cc(OC)c1OC,.,.,?,/,/,/
COc1cccc(C(=O)c2c[nH]c(C(=O)NCc3cccnc3)c2)c1,.,.,.,.,.,.
O=C(c1ccc(O)c(Br)c1)c1cc(Br)ccc1O,/,?,?,/,.,.
CC(C)[C@H](NC(=O)OC(C)(C)C)c1cc(C(=O)NC2CC2)c(N)s1,/,.,.,/,/,.
CCOC(=O)[C@@H]1[C@H]2COc3ccc(Br)cc3[C@@H]2N2C(=O)N(c3ccc(Cl)cc3)C(=O)[C@@]12C,.,21µM,16µM,.,.,.
SMILES,TDP1 inh,TDP1 cell CPT,TDP1 cell noCPT,ELG1 repair inh,Giardia killer,IL-1B inflam inh
COc1ccc2c(c1)c1c(c(=O)n(-c3ccc(C)cc3)c(=O)n1CC(=O)NCc1ccc(C)cc1)n2C,.,7.3µM,6.5µM,/,/,/
Cc1csc(Nc2cccc3ccccc23)n1,.,.,.,?,.,.
Cn1cc(CN(C(=O)Nc2ccccc2)C2CCCCC2)c2ccccc21,.,6.5µM,8.2µM,/,/,/
Cc1cccc(NC(=O)CN2C(=O)COc3ccc(S(=O)(=O)N4CCC(C)CC4)cc32)c1C,.,.,?,/,/,/
COc1ccc(N(CC(=O)Nc2ccccc2C(F)(F)F)C2=NC3CS(=O)(=O)CC3S2)cc1 (stereo not given),/,.,?,.,.,-59.6
COc1ccc(CNc2ncnc3c2c(-c2ccccc2)cn3-c2ccc(C)c(Cl)c2)cc1,.,.,.,/,/,/
